Measurements from PubChem BioAssay AID1159580 (chemical genetic matrix, 2015).
Several values for one entry are separate records, joined by “and”; a condition that tells them apart may be missing. Equal values may be shown once. The campaign covered roughly 5,500 compounds. About 2,000 (36%) were called active. Another 18% or so got no clear call; they are omitted. Cut-off read from the data, not from the text of the source: active = normalized growth mostly below about 0.91 (no sharp cut-off); inconclusive = no clear call, values can overlap the other calls; inactive = mostly above about 0.92. Some of the results follow.

Assay: chemical genetic growth profiling, strain panel (AID 1159580);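 note: tested at 20 µM; growth read once vehicle control cultures reached saturation at 30 °C; 1 = growth at the plate median or of vehicle wells; lower values mean less growth of the strain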
Details: growth OD

Measured: normalized growth

Nc1ccc(C(=O)O)c(O)c1
inactive: S. cerevisiae deletion strains, locus YKL009W, strain mrt4, active compounds read low 1 | S. cerevisiae deletion strains, locus YKL068W, active compounds read low 0.999 | S. cerevisiae deletion strains, locus YKL085W, strain MDH1 (second series), active compounds read low 0.995 | S. cerevisiae deletion strains, locus YKL085W, strain MDH1, active compounds read low 0.995 | S. cerevisiae deletion strains, locus YKL160W, strain elf1, active compounds read low 0.947 | S. cerevisiae deletion strains, locus YKL190W, strain CNB1, active compounds read low 1.01 | S. cerevisiae deletion strains, locus YKR001C, strain vps1, active compounds read low 0.992 | S. cerevisiae deletion strains, locus YKR026C, strain gcn3, active compounds read low 0.994 | S. cerevisiae deletion strains, locus YKR091W, strain srl3, active compounds read low 0.989 | S. cerevisiae deletion strains, locus YLL001W, strain dnm1, active compounds read low 0.924 | S. cerevisiae deletion strains, locus YLL026W, active compounds read low 1 | S. cerevisiae deletion strains, locus YLL041C, strain sdh2, active compounds read low 0.992 | S. cerevisiae deletion strains, locus YLR027C, strain aat2, active compounds read low 1 | S. cerevisiae deletion strains, locus YLR039C, strain RIC1, active compounds read low 1.02 | S. cerevisiae deletion strains, locus YLR058C, strain SHM2, active compounds read low 1.01 | S. cerevisiae deletion strains, locus YLR102C, strain apc9, active compounds read low 0.998 | S. cerevisiae deletion strains, locus YLR113W, strain HOG1, active compounds read low 1.03 and 1.02 | S. cerevisiae deletion strains, locus YLR221C, strain rsa3, active compounds read low 0.968 | S. cerevisiae deletion strains, locus YLR258W, strain gsy2, active compounds read low 1.01 | S. cerevisiae deletion strains, locus YLR262C, strain YPT6 (second series), active compounds read low 0.961 | S. cerevisiae deletion strains, locus YLR262C, strain YPT6, active compounds read low 1.06 | S. cerevisiae deletion strains, locus YLR268W, strain sec22, active compounds read low 0.99 | S. cerevisiae deletion strains, locus YLR320W, strain mms22, active compounds read low 0.954 | S. cerevisiae deletion strains, locus YLR330W, strain CHS5, active compounds read low 1.01 | S. cerevisiae deletion strains, locus YLR342W, strain FKS1 (second series), active compounds read low 1.04 | S. cerevisiae deletion strains, locus YLR342W, strain FKS1, active compounds read low 0.997 | S. cerevisiae deletion strains, locus YLR357W, strain rsc2, active compounds read low 0.955 | S. cerevisiae deletion strains, locus YLR370C, strain arc18, active compounds read low 0.995 | S. cerevisiae deletion strains, locus YLR371W, strain rom2, active compounds read low 0.997 | S. cerevisiae deletion strains, locus YLR384C, strain iki3, active compounds read low 0.994 | S. cerevisiae deletion strains, locus YLR418C, strain cdc73, active compounds read low 0.996 | S. cerevisiae deletion strains, locus YML016C, strain PPZ1, active compounds read low 1.01 | S. cerevisiae deletion strains, locus YML032C, strain rad52, active compounds read low 1 | S. cerevisiae deletion strains, locus YML120C, strain ndi1, active compounds read low 0.978 | S. cerevisiae deletion strains, locus YML124C, strain tub3, active compounds read low 0.996 | S. cerevisiae deletion strains, locus YMR058W, strain fet3, active compounds read low 0.995 | S. cerevisiae deletion strains, locus YMR078C, strain ctf18, active compounds read low 1 | S. cerevisiae deletion strains, locus YMR125W, strain sto1, active compounds read low 0.945 | S. cerevisiae deletion strains, locus YMR129W, active compounds read low 0.999 | S. cerevisiae deletion strains, locus YMR205C, strain PFK2, active compounds read low 0.939 | S. cerevisiae deletion strains, locus YMR223W, strain ubp8, active compounds read low 1 | S. cerevisiae deletion strains, locus YMR231W, strain pep5, active compounds read low 0.985 | S. cerevisiae deletion strains, locus YMR263W, strain SAP30, active compounds read low 1 | S. cerevisiae deletion strains, locus YMR307W, strain GAS1, active compounds read low 0.991 | S. cerevisiae deletion strains, locus YNL067W, strain RPL9B, active compounds read low 1.01 | S. cerevisiae deletion strains, locus YNL071W, strain lat1, active compounds read low 0.986 | S. cerevisiae deletion strains, locus YNL153C, strain GIM3, active compounds read low 0.998 | S. cerevisiae deletion strains, locus YNL183C, strain NPR1, active compounds read low 0.959 and 0.981 | S. cerevisiae deletion strains, locus YNL209W, strain ssb2, active compounds read low 0.997 | S. cerevisiae deletion strains, locus YNL233W, strain BNI4, active compounds read low 0.998 | S. cerevisiae deletion strains, locus YNL248C, strain rpa49, active compounds read low 0.967 | S. cerevisiae deletion strains, locus YNL250W, strain rad50, active compounds read low 1 | S. cerevisiae deletion strains, locus YNL271C, strain bni1, active compounds read low 0.985 | S. cerevisiae deletion strains, locus YNL298W, strain CLA4, active compounds read low 0.989 | S. cerevisiae deletion strains, locus YNL307C, strain MCK1, active compounds read low 1 | S. cerevisiae deletion strains, locus YNL322C, strain KRE1 (second series), active compounds read low 0.977 | S. cerevisiae deletion strains, locus YNL322C, strain KRE1, active compounds read low 1.01 | S. cerevisiae deletion strains, locus YNR049C, strain mso1, active compounds read low 0.994 | S. cerevisiae deletion strains, locus YNR052C, strain pop2, active compounds read low 0.998 | S. cerevisiae deletion strains, locus YOL006C, strain TOP1, active compounds read low 1.04 | S. cerevisiae deletion strains, locus YOL012C, strain htz1 0.886 | S. cerevisiae deletion strains, locus YOL147C, strain pex11, active compounds read low 0.999 | S. cerevisiae deletion strains, locus YOR001W, strain rrp6, active compounds read low 1.04 | S. cerevisiae deletion strains, locus YOR061W, strain CKA2, active compounds read low 1.01 | S. cerevisiae deletion strains, locus YOR069W, strain VPS5, active compounds read low 1.01 | S. cerevisiae deletion strains, locus YOR070C, strain gyp1, active compounds read low 0.995 | S. cerevisiae deletion strains, locus YOR080W, strain dia2, active compounds read low 1 | S. cerevisiae deletion strains, locus YOR083W, strain WHI5, active compounds read low 0.945 | S. cerevisiae deletion strains, locus YOR106W, strain vam3, active compounds read low 0.999 | S. cerevisiae deletion strains, locus YOR136W, strain idh2, active compounds read low 0.992 | S. cerevisiae deletion strains, locus YOR144C, strain elg1, active compounds read low 0.996 | S. cerevisiae deletion strains, locus YOR184W, strain ser1, active compounds read low 0.997 | S. cerevisiae deletion strains, locus YOR231W, strain MKK1, active compounds read low 1.01 and 1.04 | S. cerevisiae deletion strains, locus YOR265W, strain rbl2, active compounds read low 0.997 | S. cerevisiae deletion strains, locus YOR270C, strain vph1, active compounds read low 0.987 | S. cerevisiae deletion strains, locus YOR290C, strain snf2, active compounds read low 0.963 | S. cerevisiae deletion strains, locus YOR316C, strain cot1, active compounds read low 0.997 | S. cerevisiae deletion strains, locus YPL051W, strain arl3, active compounds read low 0.979 | S. cerevisiae deletion strains, locus YPL055C, strain LGE1, active compounds read low 1.01 | S. cerevisiae deletion strains, locus YPL078C, strain atp4, active compounds read low 0.946 | S. cerevisiae deletion strains, locus YPL106C, strain sse1, active compounds read low 0.968 | S. cerevisiae deletion strains, locus YPL240C, strain hsp82, active compounds read low 0.991 | S. cerevisiae deletion strains, locus YPL241C, strain CIN2, active compounds read low 1.01 | S. cerevisiae deletion strains, locus YPL256C, strain CLN2, active compounds read low 1.03 and 1.04 | S. cerevisiae deletion strains, locus YPR119W, strain clb2, active compounds read low 0.998 | S. cerevisiae deletion strains, locus YPR141C, strain kar3, active compounds read low 0.999 | S. cerevisiae deletion strains, locus YPR163C, strain tif3, active compounds read low 0.99 | S. cerevisiae deletion strains, locus YPR167C, strain met16, active compounds read low 1.01 | S. cerevisiae deletion strains, strain wtn01, active compounds read low 0.984 | S. cerevisiae strains, strain wild type, active compounds read low 1.01
